Laboratory results reported in article PMC4336329 (PLoS ONE, 2015).
The campaign covered roughly 310,000 compounds. About 14,000 (4.5%) showed an effect of 50% or more. Effects have a minus sign here. The entries come from a sample that favours strong results as a whole.

These compounds were tested against human ether-à-go-go-related gene (hERG) potassium channel (human, UniProt Q12809) (assay: primary screen, population patch clamp on CHO cells stably expressing hERG; higher = less effect of the substance).
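Also: peak tail current of the secondary pulse compared with the same well before compound.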

Chain of human ether-à-go-go-related gene (hERG) potassium channel (Q12809 whole entry, looked up): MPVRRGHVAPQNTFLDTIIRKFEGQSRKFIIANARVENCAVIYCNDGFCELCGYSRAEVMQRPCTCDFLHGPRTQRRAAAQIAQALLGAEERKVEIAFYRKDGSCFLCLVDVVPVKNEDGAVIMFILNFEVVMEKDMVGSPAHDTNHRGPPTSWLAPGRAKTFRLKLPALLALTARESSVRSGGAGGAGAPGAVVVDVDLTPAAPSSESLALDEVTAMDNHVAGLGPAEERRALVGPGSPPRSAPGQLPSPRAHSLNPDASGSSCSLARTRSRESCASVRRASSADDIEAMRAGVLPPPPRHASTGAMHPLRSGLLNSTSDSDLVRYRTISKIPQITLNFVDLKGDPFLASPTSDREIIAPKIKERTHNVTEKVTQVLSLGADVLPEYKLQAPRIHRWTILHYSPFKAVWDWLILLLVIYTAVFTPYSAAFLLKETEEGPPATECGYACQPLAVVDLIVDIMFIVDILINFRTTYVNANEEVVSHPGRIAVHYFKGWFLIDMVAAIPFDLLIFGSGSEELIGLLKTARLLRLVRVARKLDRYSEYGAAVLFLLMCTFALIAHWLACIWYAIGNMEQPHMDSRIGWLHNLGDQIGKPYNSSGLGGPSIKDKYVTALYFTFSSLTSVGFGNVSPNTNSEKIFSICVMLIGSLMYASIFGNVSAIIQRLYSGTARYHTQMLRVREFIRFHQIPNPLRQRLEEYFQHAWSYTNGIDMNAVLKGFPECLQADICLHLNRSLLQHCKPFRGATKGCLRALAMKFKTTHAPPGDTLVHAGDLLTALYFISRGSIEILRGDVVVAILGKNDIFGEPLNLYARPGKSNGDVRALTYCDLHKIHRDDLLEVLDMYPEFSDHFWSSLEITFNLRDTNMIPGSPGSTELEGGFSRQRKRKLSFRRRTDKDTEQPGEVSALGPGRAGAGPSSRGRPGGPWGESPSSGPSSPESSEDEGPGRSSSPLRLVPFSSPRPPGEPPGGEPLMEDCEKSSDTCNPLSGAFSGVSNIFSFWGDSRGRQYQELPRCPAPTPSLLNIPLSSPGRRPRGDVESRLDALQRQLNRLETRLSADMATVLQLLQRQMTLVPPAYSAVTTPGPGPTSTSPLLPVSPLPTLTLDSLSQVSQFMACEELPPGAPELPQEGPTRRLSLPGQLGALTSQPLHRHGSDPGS

SMILES	hERG current change (%, negative = inhibition) at 10uM [%]
Cc1ccc(C)c2[nH]c(=O)c(CN(CC3CCCO3)C(=S)NCc3ccco3)cc12 (stereo not shown)	-24.3
Cl.OC(COc1ccccc1)CN1C2=NCCCN2c2ccccc21 (stereo not shown)	-67
CSc1ccc(/C=C(/NC(=O)c2ccccc2)C(=O)NCCCn2ccnc2)cc1	-60.8
COc1ccc2cc3cc(C(=O)NCCCN4CCC(C)CC4)oc3nc2c1	-58.5
Cc1cccc(OCC(=O)N2CCN(Cc3ccc4c(c3)OCO4)CC2)c1.O=C(O)C(=O)O	-16.7
N#CCCN1CCN(C2=NC(=O)/C(=C\c3cccs3)S2)CC1	-52.4
COc1ccccc1N1CCN(C(=O)c2cc3n(n2)C(C(F)(F)F)CC(c2ccco2)N3)CC1 (stereo not shown)	-1.94
Cc1cc(N2CCCC(C(=O)Nc3ccc4c(c3)CCC4)C2)n2ncnc2n1 (stereo not shown)	-57.2
CCN(CC)CCOc1nnc(-c2ccc(C)cc2)c2ccccc12	-67.7
CN(C)S(=O)(=O)c1ccc(N2CCCC2)c(C(=O)N2CCN(c3ccc([N+](=O)[O-])cc3)CC2)c1	-76.7
CCOC(=O)C1CCN(C(=O)COC(=O)COc2ccc(Cl)cc2)CC1	13.3
Cc1ccc(NC(=O)CCSc2nnc3ccccn23)cc1	2.6
CCCCCc1nc2ccccc2c(=O)n1-c1ccccc1[N+](=O)[O-]	-24.5
COc1ccc(CCN(C)C(=O)c2cc(=O)c3ccccc3o2)cc1OC	7.6
COc1ccc(N2CCN(S(=O)(=O)CCNC(=O)COc3ccccc3C)CC2)cc1	1.17
Cc1ccc(S(=O)(=O)c2nc(Nc3nccs3)sc2Cl)cc1	11.6
CC1CCCCN1CCNC(=O)c1ccc2c(=O)n(CCc3ccccc3)c(=O)[nH]c2c1 (stereo not shown)	-38.7
CC1(C)Cc2c(sc3nc(NCCN4CCOCC4)n4ncnc4c23)CO1	-5.72
C=CCN1C[C@@H](C)N(C(c2ccc(C(=O)N(CC)CC)cc2)c2cccc(OC)c2)C[C@@H]1C (stereo partly shown)	-65.3
O=C(C1=C[C@H](C2CCCCC2)C[C@H](OCc2ccc(CO)cc2)O1)N1CCN(Cc2ccccc2)CC1	-67.6
O=C(C1CCCO1)N1CCN(C(=S)Nc2ccc(Cl)c(Cl)c2)CC1 (stereo not shown)	-30.2
O=C(Nc1nnc(-c2ccc(Br)cc2)o1)c1cccc(N2C(=O)CCC2=O)c1	13.4
Cc1c(C(=O)N2CCN(CCc3ccccc3)CC2)oc2ccccc12	-72.4

SMILES	hERG current change (%, negative = inhibition) at 10uM [%]
CCCN(C(=O)c1cc(Cl)nc2ccccc12)C1CCS(=O)(=O)C1 (stereo not shown)	9.75
CCN(CC)CCN1C(=O)Cn2c(C)c(C)c3cccc1c32.Cl	-52.4
O=C(Nc1cccc(F)c1)c1ccc(S(=O)(=O)NCC2CCCO2)cc1 (stereo not shown)	-12.2
CC1(C)Cc2c(sc(NC(=O)c3ccc4ncsc4c3)c2C(N)=O)C(C)(C)N1	-30.5
COCCNC(=O)CN1C2CCC1CC(O)(c1cccnc1)C2 (stereo not shown)	0.682
Nc1c(C(=O)Nc2ccc(F)cc2)sc2nc(-c3ccco3)ccc12	-9.67
COc1cc(C(=O)OCC(=O)N2CCC(Cc3ccccc3)CC2)cc(OC)c1OC	-16.9
CN(C(=O)CSc1nc2cc([N+](=O)[O-])ccc2n1-c1ccc(F)cc1)C1CCS(=O)(=O)C1 (stereo not shown)	2.56
CC(C)C(CCNC1CCN(C)CC1)c1ccc(Cl)cc1 (stereo not shown)	11.3
O=C(OCC(=O)N1CCN(C(=O)c2ccco2)CC1)c1ccccc1C(=O)c1ccc(Cl)cc1	-64.8
Cc1ccc(-c2csc(N(CCCN(C)C)C(=O)c3ccco3)n2)cc1.Cl	-74.8
Cc1ccc(Cn2c(=N)c(C#N)cc3c(=O)n4cccc(C)c4nc32)cc1	-13
O=S(=O)(c1ccc(Oc2ccccc2)cc1)N1CCOCC1	0.463
Cl.NCCCNc1ccc([N+](=O)[O-])cc1C(F)(F)F	-15
COc1ccc(-n2cnc3cc(C(=O)NCCN4CCOCC4)ccc32)cc1	-23.8
Cc1ccc(S(C)(=O)=O)cc1C(=O)N1CC(C(N)=O)Oc2ccccc21 (stereo not shown)	15.6
O=C(C1CCN(Cc2ccc(Cl)cc2)CC1)N1CCN(Cc2ccc3c(c2)OCO3)CC1	-66.6
COc1ccc(C)cc1NC(=O)C(=O)N/N=C(\C)CC(=O)Nc1cccnc1	2.77
Cc1nnc(SCC(=O)Nc2ccc3c(c2)OCCO3)s1	16.9
COc1ccc([C@H]2CC(=O)C=C(c3cc(C(F)(F)F)cc(C(F)(F)F)c3)C2)cc1	4.42
CCC(C)[C@H](NC(=O)N1CC(=O)Nc2ccccc21)C(=O)N[C@H](C(=O)O)c1ccccc1 (stereo partly shown)	7.19
Cc1c(C(=O)N2CCN(c3ccccc3F)CC2)sc2nc(-c3ccccc3)cn12	-14.1
CCOc1ccc(C(=O)C(C)OC(=O)CN2C(=O)NC(C)(C)C2=O)cc1 (stereo not shown)	-7.23

SMILES	hERG current change (%, negative = inhibition) at 10uM [%]
CN(CCc1ccccn1)C(=O)Nc1ccc(C(C)(C)C)cc1	-19.3
CC1CCCN(CCCNC(=O)c2cn(C)c3ccc(S(=O)(=O)N(C)C4CCCCC4)cc3c2=O)C1 (stereo not shown)	-71.4
CCCOc1cccc(C2C(C(=O)c3cc4ccccc4o3)=C(O)C(=O)N2c2cc(C)on2)c1 (stereo not shown)	-7.72
Cc1cc2cc(CCNC(=O)C(C)C)c(=O)[nH]c2cc1C	2.03
COc1cccc(-c2cccc(NC(=O)C3CCN(Cc4ccon4)CC3)c2)c1	-27.8
O=C1c2ccccc2-c2c1cccc2C(=O)N1CCCCCC1	0.506
Cc1nc(CC(=O)N2CCN(S(=O)(=O)c3ccccc3C#N)CC2)cs1	10.3
CCc1ccc(OCC(=O)N(C)C)c(Br)c1	-7.33
Cc1cc(NC(=O)c2cccc(S(=O)(=O)N3c4ccccc4CC3C)c2)no1 (stereo not shown)	-7.3
Cc1ccc(OCCOC(=O)c2nc3nccc(C)n3n2)cc1	-18.4
Cc1cnc2cc(Cl)c(Cl)cc2n1	18.2
C=CCC1(CC=C)CCCN1Cc1nc(COc2ccccc2)no1	-11.5
O=[N+]([O-])c1ccccc1CNC1CCCc2ccccc21 (stereo not shown)	-5.95
CC(=O)[C@@H]1[C@@H](C)N(Cc2ccccc2)C(=O)N[C@H]1c1ccccc1	10.4
Cc1[nH]c2ccc(F)cc2c1CCN(Cc1ccncc1)C(=S)Nc1ccc(F)cc1	-38.4
COc1ccc(NC(=S)N(CCCN2CCOCC2)Cc2ccccn2)cc1	-14.4
Cc1ccc(S(=O)(=O)c2cc3c(=O)n4ccccc4nc3n(CCc3ccccc3)c2=N)cc1	5.39
Cc1ccc(C)c(S(=O)(=O)N2CCN(CC(=O)NC(=O)NCc3ccco3)CC2)c1	-24.5
CC(=O)Nc1ccc(N(C(=O)CNC(=O)c2ccco2)C(C(=O)NC2CCCC2)c2ccco2)cc1 (stereo not shown)	3.72
O=C(Nc1cccc(F)c1)N1C2CCC1CC(O)(c1cccnc1)C2 (stereo not shown)	24.1
Cc1csc(N2CCCC2c2nc3cc(C(F)(F)F)ccc3n2CCOCCO)n1 (stereo not shown)	-69.1
COc1ccc(OC)c(CNC(=O)C(C)n2nc(C)c3c(C)n(-c4ccccc4)nc3c2=O)c1 (stereo not shown)	-7.41
OCC1(Cc2cccc(Cl)c2)CCCN(Cc2ccc(F)c(F)c2)C1 (stereo not shown)	-51.2

SMILES	hERG current change (%, negative = inhibition) at 10uM [%]
CCc1ccc(NC(=O)C2CCN(S(=O)(=O)c3ccc4c(c3)NC(=O)C(C)S4)CC2)cc1 (stereo not shown)	19.2
CC(=O)c1ccc(NS(=O)(=O)c2ccc3c(c2)N(C)CCO3)cc1	11.6
O=S(=O)(c1ccc(Cl)cc1)N1CCN(C2CCN(Cc3ccccc3)CC2)CC1	-71.4
O=c1cc(-c2ccccc2)[nH]c2ccc(F)cc12	5.52
O=C1c2oc3ccc(Br)cc3c(=O)c2C(c2cccc(F)c2)N1CCO (stereo not shown)	-1.34
NC(=O)NC(CC(=O)NCCc1ccc(S(N)(=O)=O)cc1)c1ccccc1Cl (stereo not shown)	6.81
COC(=O)c1ccc(Nc2cc(C)nc3ccccc23)cc1.Cl	-37.3
COCCNc1nc(-c2ccc(OC)cc2)c(-c2ccc(OC)cc2)s1	15.3
Cc1ccc(C(=O)N/C(=C\c2ccc(-c3ccc(Br)cc3)o2)C(=O)NC2CCS(=O)(=O)C2)cc1 (stereo not shown)	-5.68
CC(=O)N1CCN(c2ccccc2NC(=O)COc2ccccc2C)CC1	-14
O=C(CN(Cc1ccco1)C(=O)c1ccccc1F)Nc1ccccc1C(F)(F)F	2.3
CCCn1c(CC)nc([N+](=O)[O-])c1Sc1ccc(C)cc1	-0.08
CC(=O)NNC(=O)c1csc(Cc2c(Cl)sc3ccc(Cl)cc23)n1	-19.6
CO/N=C(\C(=O)N[C@@H]1C(=O)N2C(C(=O)[O-])=C(COC(N)=O)CS[C@H]12)c1ccco1.[Na+]	18.9
OCCC1CN(Cc2ccc(-n3cccn3)cc2)CCN1Cc1ccccc1 (stereo not shown)	-59.8
O=C(CCSc1nnc(-c2ccncc2)o1)Nc1ccccc1Cl	-10.9
CCn1c(C2CC(=O)N(c3cc(C)cc(C)c3)C2)nc2ccccc21 (stereo not shown)	-2.71
Cc1sc(NC(=O)c2ccco2)c(CN2CCN(c3ccccc3)CC2)c1C	7.18
Cc1ccc2nc(NCCc3ccc(Cl)cc3)c3nncn3c2c1	8.75
CC(=O)N1CCN(C(=O)c2ccc(-c3ccccc3Cl)o2)CC1	-20
O=C1N(CC(=O)N2CCc3ccccc32)CCN1Cc1ccccc1Cl	-12.1
COc1ccc(CCN=C(N)NS(=O)(=O)c2ccccc2)cc1OC	19.5
